{"source": "PubChem BioAssay (NCI)", "note": "Several values for one entry are separate records, joined by “and”; a condition that tells them apart may be missing. Identical values can stand only once. Compounds without any hit were thinned out: in the full panel of roughly 83,000, 20% have a hit.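 Assay: single dose, 48 h. Readout: percent growth (0 = no net growth; negative = cell death). Active: <10.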 Activity calls are given as the source filed them.", "data": [{"system": "MDA-MB-468 breast", "assay": "NCI-60 one-dose screen, 48 h (100 = growth as untreated, 0 = no growth, -100 = all killed)", "conditions": "10 µM unless noted", "values": [{"smiles": "COC(=O)[C@]12CC[C@@H](C)[C@H](C)[C@@H]1C1=CC[C@@H]3[C@@]4(C)C=C(O)C(=O)C(C)=C4CC[C@@]3(C)[C@]1(C)CC2", "growth": "10.6% (inactive)"}, {"smiles": "CCN(CC)CCCNc1cccc2c(C)cc(OC)nc12", "growth": "74.8% (inactive)"}, {"smiles": "CCC(c1ccc(OC)cc1)C(CC)c1ccc(O)c(CN2CCCCC2)c1", "note": "(stereo not given)", "growth": "22.9% (inactive)"}, {"smiles": "Clc1nccc2c(-c3csc(-c4c[nH]c5ccc(Br)cc45)n3)c[nH]c12", "growth": "26.9% (inactive)"}, {"smiles": "O=C(NNC(=O)N1c2ccccc2C=Cc2ccccc21)c1ccccc1", "growth": "98.9% (inactive)"}, {"smiles": "CCCC(=O)NC(c1cccnc1)c1cc(C(C)(C)C)c2cccnc2c1O", "note": "(stereo not given)", "growth": "-20.4% (active)"}, {"smiles": "Cn1nc(C(F)(F)F)cc1-c1cc(Cl)c(OCc2ccc(Cl)cc2)c(-c2ccc(Cl)c(C(F)(F)F)c2)c1O", "growth": "-16.1% (active)"}, {"smiles": "O=C(CCCCCCN1CC(=O)N2[C@@H](c3ccccc3)c3[nH]c4ccccc4c3C[C@H]2C1=O)NO", "growth": "53.7% (inactive)"}, {"smiles": "COc1ccc(-c2ccc(-c3ccc(-c4ccc(C(=N)N)cc4)s3)s2)cc1OC", "growth": "-71.4% (active)"}, {"smiles": "COc1cc([C@@H]2c3cc4c(cc3[C@H](O)[C@H]3COC(=O)[C@@H]23)OCO4)cc(OC)c1OC", "growth": "-1.25% (active) and -3.58% (active)"}, {"smiles": "CC1=C(NCCN2CCCC2)C(=O)c2c(OCc3ccc(C(F)(F)F)cc3)cccc2C1=O", "growth": "82.2% (inactive)"}, {"smiles": "Cc1nc2c(=O)[nH]c(SCC(=O)Nc3cccc(F)c3)nc2[nH]c1=O", "growth": "98.9% (inactive)"}, {"smiles": "CCCCCCCCCCCCCC1=NC(C)(C)CN1C(C)C", "growth": "-61.4% (active)"}, {"smiles": "CCN(CC)c1ccc(/C=N\\NC(=O)c2cccc(Nc3ccnc(C(F)(F)F)c3)c2)c(O)c1", "growth": "24.6% (inactive)"}, {"smiles": "FC(F)(F)c1cc(Nc2cccc(Oc3ccc(NC4=NCCN4)nc3)c2)ccc1Cl", "growth": "-37.6% (active)"}, {"smiles": "O=S(=O)(NCCNc1nccc(-c2c(-c3cccc(O)c3)nc3occn23)n1)c1ccc(Br)cc1", "growth": "26.6% (inactive)"}, {"smiles": "Cc1sc(NC(=O)c2ccc(C(C)(C)C)cc2)c(C(=O)O)c1C", "growth": "80% (inactive)"}, {"smiles": "COc1cnc2c(c1)C(=O)c1c-2n(CCCBr)c(=O)c2cc([N+](=O)[O-])ccc12", "growth": "-15.8% (active)"}, {"smiles": "O=C(Nc1ccc(Cl)cc1)Oc1c(Cl)c(Cl)c(Cl)c(Cl)c1Cl", "growth": "106% (inactive)"}, {"smiles": "CCCCCC(CCC)COC(=O)c1ccc(OC)cc1", "note": "(stereo not given)", "growth": "104% (inactive)"}, {"smiles": "N#Cc1c(-c2ccccc2)nc(SCC(=O)N2CCOCC2)[nH]c1=O", "growth": "108% (inactive)"}, {"smiles": "O=C(CSc1nnc(-c2ccc(NC(=O)c3cccnc3)cc2)o1)N[C@@H](Cc1ccc(O)cc1)C(=O)O", "growth": "110% (inactive)"}, {"smiles": "COC1=C(C)C(=O)N2[C@@H]1[C@H](c1ccccc1)OC21C=CC(=O)C=C1", "growth": "-20.4% (active)"}, {"smiles": "CC(=O)N1N=C(c2cccc(Nc3ccncc3)c2)CC1c1ccccc1", "note": "(stereo not given)", "growth": "79.8% (inactive)"}, {"smiles": "NNc1ncnc2c1ncn2C1OC(CO)C(O)C1O", "note": "(stereo not given)", "growth": "58.8% (inactive)"}, {"smiles": "CN1CCN(Cc2ccc(NC(=O)c3cncc(C#Cc4cnc(N)c5ccc(C#N)cc45)c3)cc2C(F)(F)F)CC1", "growth": "-58.4% (active)"}, {"smiles": "CCCCCC(=O)N1c2ccccc2NC2=C(C(=O)CC(c3ccc(OC)c(OC)c3)C2)C1c1ccc(C(F)(F)F)cc1", "note": "(stereo not given)", "growth": "14.2% (inactive)"}, {"smiles": "COc1cc(NC(=O)C#Cc2ccccc2)c(OC)cc1Cl", "growth": "70.9% (inactive)"}, {"smiles": "COc1cc(C(C)n2cc(-c3ccccc3)nn2)ccc1OC1CCCC1", "note": "(stereo not given)", "growth": "5.07% (active)"}, {"smiles": "Cc1ccc(-c2cc(-c3ccccc3C)[nH]c(=O)c2C#N)s1", "growth": "99.3% (inactive)"}, {"smiles": "Nc1c(C(=O)c2ccccc2)sc2nc(-c3cnccn3)cc(-c3cccs3)c12", "growth": "111% (inactive)"}, {"smiles": "COc1ccc(C2OCC(C)(C)CO2)cc1OC", "growth": "92.4% (inactive)"}, {"smiles": "COc1ccc(OCC(=O)Nc2ccc(-c3nc4ccccc4s3)cc2C)cc1", "growth": "7.38% (active)"}, {"smiles": "Cc1ccc2nc3ccccc3c(NCc3ccc(Cl)cc3)c2c1", "growth": "-21.7% (active)"}, {"smiles": "CC(=O)NCC(=O)Nc1ccc(-c2nnc3ccccn23)nc1.CC(=O)NCC(=O)Nc1ccc(-c2nnc3ccccn23)nc1.[Pt+2]", "growth": "116% (inactive)"}, {"smiles": "O=P(O)(O)OCC1OC(n2cnc3c(NCc4ccco4)ncnc32)C(O)C1O", "note": "(stereo not given)", "growth": "-67% (active)"}, {"smiles": "CCCCC1COc2cccc3c2N1C=C/C3=C\\C(=O)N(C)c1cccc(Cl)c1", "note": "(stereo not given)", "growth": "84.4% (inactive)"}, {"smiles": "COc1ccc(OC)c(-c2nc(SCC(=O)c3ccc(Br)cc3)nc(Nc3ccc(S(N)(=O)=O)cc3)c2C#N)c1", "growth": "43.9% (inactive)"}, {"smiles": "O=C1c2c(c3c4ccccc4[nH]c3c3ccc4ccccc4c23)C(=O)N1CCN1CCOCC1", "growth": "58.6% (inactive)"}, {"smiles": "O=C(Cc1ccc(F)c(F)c1)Nc1cc(C2(C(F)(F)F)CC2)nn1Cc1ccccc1", "growth": "-33.1% (active)"}]}]}
